Measurements taken from publication PMC7826789 (International Journal of Molecular Sciences, 2021).

What was measured:
Conditions in all cases: Compound Concentration (nM):1000
PIK3CA(C420R) = system: PIK3CA(C420R)
PIK3CA(E542K) = system: PIK3CA(E542K)
PIK3CA(E545A) = system: PIK3CA(E545A)
PIK3CA(E545K) = system: PIK3CA(E545K)
PIK3CA(H1047L) = system: PIK3CA(H1047L)
PIK3CA(H1047Y) = system: PIK3CA(H1047Y)
PIK3CA(I800L) = system: PIK3CA(I800L)
PIK3CA(M1043I) = system: PIK3CA(M1043I)
PIK3CA(Q546K) = system: PIK3CA(Q546K)
PIK3CA = system: PIK3CA
PIK3CB = system: PIK3CB
PIK3CD = system: PIK3CD
PIK3CG = system: PIK3CG
PIK4CB = system: T1, PIK4CB
T1 construct: gene PI4KB

PIKFYVE = system: PIKFYVE
PIM1 = system: PIM1
PIM2 = system: PIM2
PIM3 = system: PIM3
PIP5K1A = system: PIP5K1A
PIP5K1C = system: PIP5K1C
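Further: KINOMEscan scanMAX binding as percent activity remaining versus control; lower means stronger binding.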

Row | Structure (SMILES) | Percent Control (PIK3CA(C420R)) [%] | Percent Control (PIK3CA(E542K)) [%] | Percent Control (PIK3CA(E545A)) [%] | Percent Control (PIK3CA(E545K)) [%] | Percent Control (PIK3CA(H1047L)) [%] | Percent Control (PIK3CA(H1047Y)) [%] | Percent Control (PIK3CA(I800L)) [%] | Percent Control (PIK3CA(M1043I)) [%] | Percent Control (PIK3CA(Q546K)) [%] | Percent Control (PIK3CA) [%] | Percent Control (PIK3CB) [%] | Percent Control (PIK3CD) [%] | Percent Control (PIK3CG) [%] | Percent Control (PIK4CB) [%] | Percent Control (PIKFYVE) [%] | Percent Control (PIM1) [%] | Percent Control (PIM2) [%] | Percent Control (PIM3) [%] | Percent Control (PIP5K1A) [%] | Percent Control (PIP5K1C) [%]
1 | COc1cc(/C=N/Nc2ncnc3[nH]ncc23)ccc1O [GW578748X] | 97 | 63 | 82 | 59 | 18 | 84 | 51 | 43 | 62 | 82 | 54 | 100 | 24 | 5 | 28 | 83 | 100 | 53 | 78 | 0
2 | COc1cc2ncnc(Nc3ccc4c(cnn4Cc4ccccc4)c3)c2cc1OC.Cl [GW282449A] | 100 | 100 | 100 | 100 | 100 | 100 | 99 | 100 | 100 | 100 | 100 | 100 | 100 | 100 | 93 | 100 | 100 | 100 | 100 | 76
3 | Cl.c1ccc(Cc2nc3ccc(Nc4ncnc5ccccc45)cc3[nH]2)cc1 [GR269666A] | 100 | 100 | 100 | 99 | 100 | 100 | 100 | 100 | 100 | 100 | 100 | 98 | 100 | 100 | 100 | 100 | 100 | 100 | 100 | 86
4 | O=C1Nc2ccc(C(=O)c3ccco3)cc2C1=Cc1cc(Cl)c(O)c(Cl)c1 [GW406108X] | 76 | 76 | 83 | 72 | 41 | 79 | 34 | 93 | 77 | 91 | 100 | 79 | 47 | 0.8 | 88 | 32 | 61 | 9.9 | 88 | 43
5 | NS(=O)(=O)c1ccc(N/N=C2\C(=O)Nc3ccc(C(=O)NCCc4c[nH]cn4)cc32)cc1 [GW300660X] | 100 | 100 | 100 | 100 | 98 | 100 | 98 | 81 | 100 | 100 | 100 | 100 | 95 | 100 | 100 | 32 | 100 | 32 | 100 | 0.7
6 | COc1cc2ncn(-c3cc(O[C@H](C)c4ccccc4Cl)c(C(N)=O)s3)c2cc1OC [GSK237701A] | 65 | 44 | 62 | 51 | 53 | 56 | 49 | 52 | 58 | 54 | 31 | 28 | 12 | 67 | 74 | 88 | 100 | 66 | 0 | 9.9
7 | NS(=O)(=O)c1ccc(N/N=C2\C(=O)Nc3ccc(-c4cnco4)cc32)cc1 [GW276655] | 81 | 89 | 98 | 89 | 94 | 87 | 91 | 87 | 97 | 96 | 98 | 88 | 83 | 75 | 100 | 45 | 96 | 56 | 26 | 55
8 | Cl.O=C(Nc1ccc(Oc2ccc3[nH]c(NC(=O)c4ccco4)nc3c2)cc1)Nc1cc(C(F)(F)F)ccc1F [GW683134A] | 100 | 99 | 100 | 100 | 78 | 100 | 100 | 100 | 100 | 100 | 100 | 90 | 100 | 100 | 100 | 100 | 100 | 100 | 100 | 98
9 | CCn1c(-c2nonc2N)nc2c(C#CC(C)(C)O)nc(OCCNC)cc21.Cl [GSK949675] | 100 | 100 | 88 | 100 | 100 | 77 | 100 | 100 | 100 | 75 | 91 | 82 | 73 | 100 | 20 | 100 | 56 | 100 | 79 | 0
10 | CC1=C(C(=O)Nc2ccc3[nH]ncc3c2)C(c2ccc3ccccc3c2)CC(=O)N1 (stereo not shown) [GSK270822A] | 90 | 83 | 91 | 88 | 97 | 89 | 93 | 74 | 86 | 90 | 70 | 100 | 97 | 73 | 83 | 91 | 100 | 92 | 95 | 99
11 | COC(=O)Nc1nc2ccc(Oc3ccc(NC(=O)Nc4cc(C(F)(F)F)ccc4F)cc3)cc2s1.Cl [GW693917A] | 95 | 96 | 100 | 83 | 91 | 84 | 82 | 100 | 94 | 100 | 100 | 76 | 100 | 95 | 100 | 100 | 100 | 100 | 100 | 100
12 | CC(C)COC(=O)c1ccc2c(c1)/C(=C/Nc1ccc(S(N)(=O)=O)cc1)C(=O)N2 [GW416981X] | 100 | 100 | 100 | 100 | 100 | 100 | 100 | 87 | 100 | 100 | 100 | 95 | 100 | 100 | 100 | 81 | 100 | 40 | 33 | 89
13 | COc1ccccc1-c1cc(/C=C2\C(=O)Nc3ncc(Br)cc32)cc(Br)c1O [GW442130X] | 78 | 100 | 76 | 100 | 100 | 50 | 100 | 60 | 100 | 83 | 80 | 64 | 65 | 68 | 30 | 100 | 96 | 100 | 86 | 100
14 | CN1CCN(C(=O)c2ccc(NC(=O)Nc3ccc(N(C)c4ccnc(Nc5ccc(CS(C)(=O)=O)cc5)n4)cc3)cc2)CC1.Cl [GW830263A] | 100 | 98 | 100 | 97 | 96 | 100 | 98 | 100 | 100 | 98 | 100 | 100 | 93 | 97 | 100 | 100 | 100 | 100 | 9.3 | 97
15 | Cl.O=C(O[C@H]1CN[C@H](C#Cc2cc3ncnc(Nc4ccc5c(cnn5Cc5ccccc5)c4)c3s2)C1)N1CCOCC1 [GSK200398A] | 100 | 100 | 100 | 85 | 100 | 100 | 83 | 100 | 98 | 100 | 100 | 100 | 100 | 100 | 100 | 100 | 100 | 100 | 100 | 99
16 | C/C(Nc1ccc(S(N)(=O)=O)cc1)=C1/C(=O)Nc2ccccc21 [GW335962X] | 95 | 100 | 100 | 100 | 100 | 85 | 100 | 100 | 100 | 100 | 100 | 95 | 100 | 100 | 100 | 91 | 95 | 89 | 96 | 84
17 | Cl.O=C(Nc1ccc(Oc2ccc3[nH]c(NC(=O)c4ccccc4)nc3c2)cc1)Nc1cc(C(F)(F)F)ccc1F [GW709042A] | 81 | 100 | 95 | 100 | 100 | 80 | 100 | 100 | 100 | 100 | 100 | 76 | 100 | 100 | 100 | 100 | 100 | 100 | 100 | 98
18 | COc1cc(C=NNc2ncnc3c2cnn3-c2ccccc2)ccc1O [GW513184X] | 78 | 100 | 76 | 100 | 100 | 62 | 100 | 59 | 100 | 78 | 100 | 76 | 22 | 34 | 4.9 | 100 | 100 | 100 | 29 | 51
19 | NS(=O)(=O)c1ccc(Nc2ncc(-c3ccccc3)o2)cc1 [GW572399X] | 100 | 100 | 100 | 100 | 93 | 100 | 100 | 93 | 100 | 100 | 100 | 100 | 100 | 71 | 100 | 100 | 100 | 100 | 100 | 74
20 | NS(=O)(=O)c1ccc(N/N=C2\C(=O)Nc3ccc(C(=O)NCc4ccncc4)cc32)cc1 [GW300657X] | 90 | 85 | 100 | 75 | 89 | 72 | 85 | 94 | 83 | 100 | 81 | 77 | 100 | 83 | 84 | 100 | 100 | 100 | 100 | 51
